High-throughput results from PubChem BioAssay.
PLK1 PBD block – blocks phosphopeptide binding to human PLK1 polo-box domain; Plk1 PBD binding of FITC phosphopeptide, fluorescence polarization; 2.8% of 360,000 active; P53350; Potency, µM, inactives show max response, negative = inhibition, actives largely listed as inhibitors; note: potency is the fitted concentration of half-maximal effect; series mostly up to about 57 µM; % is set by controls: 0 for no effect and ±100 for the full control effect; nearly all actives have a fitted effect of over 65% in size
BAZ2B block – blocks human BAZ2B; AlphaScreen BAZ2B-H3K14Ac peptide displacement; 4.4% of 360,000 active; Q9UIF8; Potency, µM (series often up to 114 µM), for inactives: at the highest dose activity change, negative = inhibition, hits mostly inhibitors; note: potency is the fitted concentration of half-maximal effect; % is set by controls: 0 for no effect and ±100 for the full control effect; nearly all actives have a fitted effect of over 60% in size
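In this displacement format the biotinylated H3(5-23) peptide acetylated at Lys14 serves as ligand at 50 nM, with BAZ2B at 50 nM in PBS pH 7.4 containing 0.01% Tween-20. Donor and acceptor beads are 10 ug/mL final.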
PI5P4Ka inh – blocks human PI5P4K alpha kinase activity; P48426; PI5P4Kalpha enzyme, ADP-Glo luminescence, 60 min; active compounds read low; max response, %; AID 652105; 1.2% of 330,000 active; active = max response of -50% or lower; inconclusive = between -30% and -50%; inactive = -30% or higher; note: value at the top dose of about 77 µM; % is set by controls: 0 for no effect and ±100 for the full control effect
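Quantitative HTS of the MLSMR library against PI5P4Kalpha with substrate. ATP added last at 5 microM final; room temperature, 60 minutes. Remaining ATP depleted, ADP converted and read as luminescence.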
HP1b chromo inh – blocks HP1-beta chromodomain binding to methylated histone tails; P83916; AlphaScreen HP1-beta / biotin-H3K9me3 peptide binding; Potency, µM (series often up to 114 µM), inactives show at the highest dose activity change, negative = inhibition, actives largely listed as inhibitors; 0.56% of 390,000 active; AID 540317; note: potency is the fitted concentration of half-maximal effect; nearly all actives have a fitted effect of over 70% in size
Target sequence (P83916 whole entry, looked up): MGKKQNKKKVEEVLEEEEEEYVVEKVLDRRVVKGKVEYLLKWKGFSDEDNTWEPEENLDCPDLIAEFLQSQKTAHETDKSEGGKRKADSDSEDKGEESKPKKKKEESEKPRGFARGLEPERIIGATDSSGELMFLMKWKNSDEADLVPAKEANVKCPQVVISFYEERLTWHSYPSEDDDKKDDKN
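AlphaScreen: HP1-beta (50 nM) preformed 30 min with biotin-H3(1-18)K9me3 peptide (50 nM) in PBS pH 7.4, 0.01% Tween-20. Compound added for 30 min at RT, then streptavidin donor/nickel chelate acceptor beads (10 ug/mL) for 30 min.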
JMJD2A Tudor – blocks the human JMJD2A Tudor domain; O75164; AlphaScreen JMJD2A-Tudor / H3K4me3 peptide binding; Potency, µM (series often up to 114 µM), without a hit: at the top dose activity change, negative = inhibition, actives largely listed as inhibitors; 4.4% of 390,000 active; note: potency is the fitted concentration of half-maximal effect; % is set by controls: 0 for no effect and ±100 for the full control effect; nearly all actives have a fitted effect of over 50% in size
G9a inh – inhibitors of human histone lysine methyltransferase G9a | Q96KQ7 | AID 504332 | 8.8% of 350,000 active | Potency, µM (doses to about 102 µM), for inactives: at the highest dose activity, negative = inhibition, hits mostly inhibitors | G9a H3K9 monomethylation, AlphaScreen, 2 h; note: potency is the fitted concentration of half-maximal effect; % is set by controls: 0 for no effect and ±100 for the full control effect; nearly all actives have a fitted effect of over 75% in size
Target sequence (Q96KQ7 913-1193 limits assumed): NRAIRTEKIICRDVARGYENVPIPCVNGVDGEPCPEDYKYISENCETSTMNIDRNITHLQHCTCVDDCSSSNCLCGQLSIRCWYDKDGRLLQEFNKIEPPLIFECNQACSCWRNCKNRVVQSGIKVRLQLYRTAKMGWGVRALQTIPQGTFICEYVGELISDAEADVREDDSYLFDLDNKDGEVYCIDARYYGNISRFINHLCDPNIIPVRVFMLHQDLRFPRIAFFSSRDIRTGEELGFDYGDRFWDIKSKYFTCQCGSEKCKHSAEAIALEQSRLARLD
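Compounds were preincubated with 20 nM G9a for 15 min, after which biotinylated H3K9 peptide (500 nM) and SAM (20 uM) started a 2 h room-temperature reaction. Monomethylated product was quantified by antibody-based AlphaScreen chemiluminescence.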
Starred values were filed as active, the others as inactive; ? = inconclusive; . = no result shown; ! = a repeat was not active; [ ] = another dose, or the depositor's remark. Sampled rows, rich in hits. Any-hit rate of the full collection: about 12%. Unless noted, calls come from the whole dose curve; as a rule, active = well fitted curve in the direction sought with a large enough effect; inconclusive = small, poorly fitted or top-dose-only effect, or another doubt; inactive = no such curve, though single readings can be large; an effect the other way counts as inactive or inconclusive.

SMILES | PLK1 PBD block | BAZ2B block | PI5P4Ka inh | HP1b chromo inh | JMJD2A Tudor | G9a inh
COc1ccc(CC2c3cc(OC)c(OC)cc3CCN2C)cc1O (centres undefined) | -1% | 3% | 3 | 30% | 0% | 20%
CC/C(=N\NC(=O)c1ccccc1)c1c(O)n(C2CCCCC2)c(=O)[nH]c1=O | -15% | ? | -57* | 16%[57 µM] | -13% | 1%
C=CCN1CC[C@]23c4c5ccc(O)c4O[C@@H]2/C(=N/N=C2\CC[C@@]4(O)C6Cc7ccc(O)c8c7[C@@]4(CCN6CC=C)[C@@H]2O8)CC[C@@]3(O)C1C5 | . | . | . | . | . | 13µM*!
COC(=O)Cn1cc(/C=C2\C(=O)NC(=O)N(c3ccc(OC)cc3)C2=O)c2ccccc21 | ? | -4% | -3 | -5% | 4% | 28%[0.501 µM]
O=[N+]([O-])c1c(Cl)c(Cl)c(Cl)c(Cl)c1Cl | -19% | . | -2 | -16%[57 µM] | -33% | .
Cc1cc(/C=C2\C(=O)NC(=O)N(c3ccc(Br)cc3)C2=O)c(C)n1C | -2% | 29% | -3 | 22% | -8% | ?
Oc1ccc2c3c1O[C@H]1c4c(c5ccccc5n4Cc4ccccc4)C[C@@]4(O)C(C2)N(CC2CC2)CC[C@]314 | . | . | . | . | . | -40%[59 µM]
CN1C(=O)N(C)C(=O)C(CCc2ccncc2)(CCc2ccncc2)C1=O | 1% | -3% | 1 | 16% | -12% | .
CC(C)C[C@H]1C(=O)N2CCC[C@H]2[C@]2(O)O[C@](NC(=O)[C@@H]3C=C4c5cccc6[nH]c(Br)c(c56)CC4N(C)C3)(C(C)C)C(=O)N12 (some centres undefined) | -7% | ? | -9 | 32% | 0% | ?
CS(=O)(=O)N1CCC2(CCCN(Cc3ccncc3)C2)CC1 | . | . | . | . | . | 9%[12.7 µM]
O=c1[nH]c(=S)[nH]c(O)c1CN1CCCCC1 | -10% | -1% | 3 | 22% | -9% | ?
N#CC1c2ccccc2-n2nncc2CN1S(=O)(=O)c1cc(Cl)cc(Cl)c1 (centres undefined) | -23% | . | -6 | 28% | 89µM* | .
O=C1CC(=O)N(c2ccc(Cl)cc2Cl)C(=O)N1 | -4% | -1% | -22 | 2% | -26% | 45µM*
CC(C)(C)[C@]1(O)C[C@@H]2OC(=O)CC23C(=O)O[C@@H]2OC(=O)[C@H](O)C231 (some centres undefined) | . | . | . | . | . | 29%[59 µM]
FC(F)(F)c1nc(N2CCN(c3ccccc3)CC2)nc2c1CCCCC2 | 0% | 4% | 14 | 55% | 21% | 43%[59 µM]
CC(Oc1ccc(Br)cc1)C(=O)N(Cc1nc(-c2ccccc2)no1)C(C)C (centres undefined) | . | 14% | . | 47% | 16% | -5%[59 µM]
COc1ccc(/C=C2\C(=O)NC(=O)N(Cc3ccccc3)C2=O)c(OC)c1OC | 12µM* | -16% | -29 | 17% | -14% | .
COc1ccc(CN2CCN(C(=O)Cc3ccccc3)CC2)c(OC)c1 | -2% | 56µM* | 1 | ? | 2µM* | 20µM*
COc1ccc(CCN2CCC(CNC(=O)c3cnn(-c4ccc(C)cc4)c3C3CCN(C(=O)OC(C)(C)C)CC3)CC2)cc1 | . | ? | . | 6% | ? | -20%[59 µM]
C[C@@H]1O[C@@H](O[C@H]2C[C@@H](O)[C@]3(CO)[C@@H]4C(CC[C@]3(O)C2)[C@@]2(O)CC[C@H]([C@@H]3COC(=O)C3)[C@@]2(C)C[C@H]4O)[C@H](O)[C@H](O)[C@H]1O (some centres undefined) | . | . | . | . | . | -7%[59 µM]
CCC1CN1P1(=O)OCC(C)([N+](=O)[O-])CO1 (centres undefined) | -11% | . | 23 | 51% | 0% | .
CCCCn1c(O)c(C=NCc2ccc3c(c2)OCO3)c(=O)[nH]c1=O | -1% | -20% | -3 | 30% | -2% | -30%
Cc1nn2c(=O)cc(N3CCNCC3)nc2s1 | . | . | . | . | -2% | .
O=C(Cc1ccccc1)N1CCN(Cc2ccc(F)cc2)CC1 | -1% | 79µM* | 11 | ? | 10µM* | .
Brc1ccc2[nH]cc(/C=N/N3CCCCC3)c2c1 | -7% | 45µM* | 20 | ? | 50µM* | ?
SMILES | PLK1 PBD block | BAZ2B block | PI5P4Ka inh | HP1b chromo inh | JMJD2A Tudor | G9a inh
Cc1ccc(N2C(=O)NC(=O)C3(Cc4ccccc4N4CCCC43)C2=O)cc1 (centres undefined) | -7% | -2% | 2 | 33% | -27% | 8.9µM*
CCN(CC)C(=O)N[C@@H]1C[C@H]2c3cccc4[nH]cc(c34)C[C@@H]2N(C)C1 | . | . | . | . | . | 17%[21.5 µM]
COc1cccc(N=Cc2c(O)n(Cc3ccco3)c(=O)[nH]c2=O)c1 | 3% | -31% | -23 | 18% | -2% | ?
Cc1cc(C)cc(N2C(=O)/C(=C\c3ccc(N4CCN(C)CC4)o3)C(=O)NC2=S)c1 | 119% | 35µM* | -9 | ? | -32% | ?
CCOc1ccc2nc(N=Nc3c(O)[nH]c(=S)[nH]c3=O)sc2c1 | -28% | 22µM* | -80* | ? | ? | 35µM*
CCOC(=O)[C@]12Cc3cc(C)ccc3[C@H]1N(C(C)C)C(=O)c1ccccc12 | 11µM* | . | -8 | . | . | .
O=C(c1ccc(CNS(=O)(=O)c2ccccc2)cc1)N1CCC2(CC1)OCCO2 | 21µM* | ? | -3 | -2% | ? | 35µM*
COc1ccc(CCNCC2CCCO2)cc1 (centres undefined) | -12% | ? | 0 | ? | 28µM* | .
NS(=O)(=O)c1ccc(CNC(=O)COc2ccc3c4c(c(=O)oc3c2)CCCC4)cc1 | 24µM* | -3%[57.1 µM] | -14 | 3% | 35µM* | 14%
O=c1[nH]c(=O)n(CCC2=CCCCC2)c(O)c1C=NCc1cccnc1 | -3% | -1% | -5 | 26% | -4% | 50µM*
COc1cccc(-n2c(/C=C/c3ccc(O)c(O)c3)nc3ccccc3c2=O)c1 | 65% | ? | ? | -17% | ? | 45µM*
O=C(COc1ccc(Cl)cc1)N1CCN(C2CCCC2)CC1 | 0% | 50µM* | -4 | ? | 20µM* | 8.9µM*
COC(=O)C1=C(c2ccccc2OCc2ccccc2)C[C@@H]2CC[C@H]1N2C(=O)NCc1ccc(N(C)C)cc1 | -1% | 28µM* | 11 | -23% | 20µM* | -6%[0.501 µM]
O=c1[nH]c(=O)n(-c2ccccc2)c(O)c1/C=C1/C(c2ccccc2)=Nc2ccccc21 | 11µM* | ? | -3 | -10% | ? | ?
Cc1cc(C=C2C(=O)N(C)C(=S)N(C)C2=O)c(C)n1-c1ccncc1 | ? | -25% | ? | ? | 45µM* | 50µM*
COC(=O)C(N)CCCN=C(N)N[N+](=O)[O-] (centres undefined) | . | . | . | . | . | 11%[12.7 µM]
ClC=C(Cl)Cl | . | . | . | . | . | 1%[12.7 µM]
